# High-throughput results deposited in PubChem BioAssay by National Center for Advancing Translational Sciences (NCATS).
# G9a block: qHTS Assay for Inhibitors of Histone Lysine Methyltransferase G9a. Histone-lysine N-methyltransferase EHMT2 (Homo sapiens), Q96KQ7. G9a H3K9 monomethylation, AlphaScreen, 2 h. Potency, µM (doses to about 102 µM), without a hit: top-dose activity, negative = inhibition, most hits filed as inhibitors. 8.8% of 350,000 active. AID 504332, 2011; further: on the % scale 0 is the no-effect control and ±100 the full control effect; nearly all actives have a fitted effect of over 75% in size
#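 Enzyme 20 nM + cpd, 15 min RT; add b-H3K9 pep 500 nM / SAM 20 uM; 2 h RT; anti-H3K9me1 Ab 0.5 ug/mL + SA donor / anti-rabbit acceptor beads 20 ug/mL each, 10 min; AlphaScreen read.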
# L3MBTL1 inh: qHTS Assay for the Inhibitors of L3MBTL1; Lethal(3)malignant brain tumor-like protein 1 (Homo sapiens), Q9Y468; AlphaScreen L3MBTL1–H3K9me1 peptide binding; Potency, µM (doses to about 57.1 µM), for inactives: top-dose activity, negative = inhibition, usual class: inhibitors; 0.66% of 230,000 active; AID 485360, 2010; further: on the % scale 0 is the no-effect control and ±100 the full control effect; nearly all actives have a fitted effect of over 60% in size
#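 Read-out is AlphaScreen signal from streptavidin donor and nickel chelate acceptor beads (10 ug/mL final each) bridging L3MBTL1 (50 nM) and biotinylated K9-monomethylated H3(1-15) peptide (75 nM), after 30 min compound exposure at room temperature.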
# JMJD2A Tudor: qHTS Assay for Inhibitors of JMJD2A-Tudor Domain; Lysine-specific demethylase 4A (Homo sapiens), O75164; Potency, µM (doses to about 114 µM), inactives show at the top dose activity change, negative = inhibition, actives largely listed as inhibitors; AID 504339, 2011; AlphaScreen JMJD2A-Tudor / H3K4me3 peptide binding; 4.4% of 390,000 active; further: on the % scale 0 is the no-effect control and ±100 the full control effect; nearly all actives have a fitted effect of over 50% in size
# BAZ2B inh: qHTS Assay for Inhibitors of BAZ2B; Bromodomain adjacent to zinc finger domain protein 2B (Homo sapiens), Q9UIF8; AlphaScreen BAZ2B-H3K14Ac peptide displacement; Potency, µM (titrated, usually from 114 µM), for inactives: top-dose activity change, negative = inhibition, hits mostly inhibitors; 4.4% of 360,000 active; AID 504333, 2011; further: on the % scale 0 is the no-effect control and ±100 the full control effect; nearly all actives have a fitted effect of over 60% in size
#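 Inhibition is scored as reduced AlphaScreen emission. The BAZ2B/b-H3(5-23)K14Ac complex (50 nM each) in PBS pH 7.4, 0.01% Tween-20 meets compound (up to 110 uM) for 30 min at RT before bead addition.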
# HP1b chromo inh: HTS for Inhibitors of HP1-beta Chromodomain Interactions with Methylated Histone Tails. Chromobox protein homolog 1 (Homo sapiens), P83916. AlphaScreen HP1-beta / biotin-H3K9me3 peptide binding. Potency, µM (top dose mostly 114 µM), without a hit: top-dose activity change, negative = inhibition, most hits filed as inhibitors. 0.56% of 390,000 active. AID 540317, 2011; further: nearly all actives have a fitted effect of over 70% in size
#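 AlphaScreen: HP1-beta (50 nM) preformed 30 min with biotin-H3(1-18)K9me3 peptide (50 nM) in PBS pH 7.4, 0.01% Tween-20. Compound added for 30 min at RT, then streptavidin donor/nickel chelate acceptor beads (10 ug/mL) for 30 min.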
# Sfp PPTase inh: qHTS Assay for Inhibitors of Bacillus subtilis Sfp phosphopantetheinyl transferase (PPTase) | Biochemical Sfp PPTase activity, qHTS | 4'-phosphopantetheinyl transferase ffp (Bacillus subtilis), Q9F4F7 | Potency, µM, for inactives: largest response in the series, negative = inhibition, hits mostly inhibitors | 3.5% of 310,000 active | AID 1490, 2009;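 further: the enzyme is Sfp with the accession as filed and its product quenches rhodamine fluorescence; 0% = enzyme reaction without inhibitor and -100% = no enzyme wells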
#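 Step 1, compound plus 15 nM Sfp-PPTase, 15 min, room temperature. Step 2, add rhodamine-CoA (5 uM) and BHQ-2-YbbR (12.5 uM). Step 3, read 525/598 nm fluorescence at 0 and 30 min.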
# Active calls of the source: *; ? = inconclusive; nt = not tested or not shown; ! = not active in a repeat; [ ] = another dose, or the depositor's remark. Rows were chosen to be rich in hits. Some 12% of all compounds tested hit in one or more screens of this group. The call rests on the fitted dose curve; in most records, active means well fitted curve in the direction sought with a large enough effect; inconclusive means small, poorly fitted or top-dose-only effect, or another doubt; inactive means no such curve, though single readings can be large; an effect the other way counts as inactive or inconclusive. Potency means the concentration at half of the fitted maximal effect.
SMILES,G9a block,L3MBTL1 inh,JMJD2A Tudor,BAZ2B inh,HP1b chromo inh,Sfp PPTase inh
COc1ccc(C2(CNC(=O)C(=O)Nc3ccccc3C)CCCC2)cc1OC,1%[59 µM],nt,-2%,-4%,31%,nt
COc1cc(/C=C/c2nc(C#N)c(N3CCC(C)CC3)o2)cc(OC)c1OC,?,nt,-14%,?,1%,nt
CC[C@H](C)[C@@H](NC(=O)O[C@@H]1C(=O)c2ccc(OC)cc2O[C@H]1c1ccc2c(c1)OCO2)C(=O)OC,nt,nt,nt,nt,nt,10%
O=C(O)c1cccc(Cl)n1,40µM*,-13%,-1%[11.4 µM],-22%,11%,-3%
Cc1nnc(SCC(=O)Nc2ccc3c(c2)OCCO3)s1,21%[59 µM],22%,-9%,-2%,28%,6%
COC(=O)C1=CC(C(=O)c2cccs2)=NN(c2ccc(OC)cc2)C1C(=O)OC (centres undefined),13µM*,?,25µM*,8.9µM*,?,-3%
CCOc1cc(/C=C2/C(=N)N3C(=NC2=O)SN=C3S(=O)(=O)C(C)C)ccc1OC(=O)c1ccco1,35µM*,nt,-25%,-35%,-5%,-11%
COc1ccc(C(=O)c2ccc(N3CCOCC3)cc2)c(OC)c1,25µM*,-10%,-17%,-9%,-2%,0%
CC(OC(=O)c1ccccc1NCCO)C(=O)NCC(=O)Nc1ccc(F)c(F)c1F (centres undefined),28µM*,nt,10%,-2%,16%,11%
NS(=O)(=O)c1ccc(NC(=O)CSc2ncnc3ccccc23)cc1,-32%,-4%,-13%,79µM*,38%,9%
CCC(=O)N1CCc2cc(Br)cc(S(=O)(=O)CCC(=O)NCc3ccco3)c21,-15%[59 µM],-24%,-24%,-2%,20%,-1%
CCN1CCCc2cc(CN(CCN3CCOCC3)C(=S)Nc3cc(F)cc(F)c3)ccc21,16µM*,nt,35µM*,10µM*,?,12%
COc1ccc(-c2nnc3ccc(SCC(=O)Nc4nc5ccccc5s4)nn23)cc1OC,-20%[59 µM],10%,13%[57.1 µM],8%,41%,3%
COc1cc(C2C(=O)N(C3CCCCC3)CC(=O)N2CCc2ccccc2)ccc1OC(C)C (centres undefined),1%[59 µM],nt,-6%,3%,29%,nt
CC(=O)Nc1ccc(S(=O)(=O)N2CCN(C(C)CCc3ccccc3)CC2)cc1 (centres undefined),7.1µM*,nt,1µM*,50µM*,?,-13%
CC(C)c1ccc(N=C2NN=C(c3cccs3)CS2)cc1,-4%,nt,-33%,?,-15%,6%
O=C(Nc1ccc(N2CCCCC2)cc1)c1ccc(F)cc1F,nt,-8%,-16%,-6%,7%,5%
CCn1c(N2CCN(CC(=O)c3c[nH]c4ccccc34)CC2)nc2c1c(=O)[nH]c(=O)n2C,40µM*,31%,-9%,18%,38%,-10%
COc1ccc(CCn2c(C)ccc2C)cc1OC,-6%[59 µM],-6%,nt,-8%,nt,14%
Cc1cc(C(=O)C(C)Sc2cccc[n+]2[O-])c(C)n1-c1ccc(Cl)cc1 (centres undefined),40µM*,4%,-33%,-37%,-14%,-4%
CN1CCN(C(=O)CCN2C(=O)/C(=C\c3ccc(Cl)cc3)SC2=S)CC1,-11%,nt,-28%,-34%,11%,-4%
COC(=O)c1cc(NC(=O)c2ccc3c(c2)N(Cc2cccc(Cl)c2)C(=O)c2ccccc2S3=O)cc(C(=O)OC)c1 (centres undefined),6%[59 µM],nt,4%,0%,14%,nt
CCCCC[C@H](O)/C=C/C=C\C=C\C=C\[C@@H](O)[C@@H](O)CCCC(=O)O,28%[59 µM],nt,nt,nt,nt,22%
Cc1ccc(Cl)cc1N1CCN(C(=O)C2CCN(S(=O)(=O)c3ccc4c(c3)oc(=O)n4C)CC2)CC1,0%[59 µM],nt,-1%,2%,18%,nt
COc1ccc(NC(=O)CCS(=O)(=O)c2cc3c4c(c2)CCN4C(=O)CC3)cc1OC,-29%[59 µM],nt,-6%,-7%,9%,nt
SMILES,G9a block,L3MBTL1 inh,JMJD2A Tudor,BAZ2B inh,HP1b chromo inh,Sfp PPTase inh
Cc1oc2c(c1C(=O)c1ccccc1)C(=O)C(=O)c1ccccc1-2,?,?,?,45µM*,-29%,50µM*
CCC1(C)Cc2c(sc3nc(NN)n(C)c(=O)c23)CO1 (centres undefined),45µM*,nt,-13%,15%,1%,-2%
Cc1ccc(Cl)cc1N1CCN(C(=O)c2ccc3c(c2)N(Cc2ccc(F)cc2)CCS3)CC1,?,nt,-30%,?,12%,nt
O=C(NCc1cccs1)c1ccc2c(c1)sc1nc(-c3ccc(F)cc3)cn12,10µM*,nt,-19%,-17%,42%,nt
COc1cc(/C=N/NC(=O)Nc2ccccc2)ccc1OC(C)=O,7%[59 µM],-1%,11%,9%,21%,22%
Cc1cccc(C)c1OCc1n[nH]c(=S)o1,2.2µM*,-5%,-28%,-3%,42%,10%
Fc1ccc(NCc2ccccc2-c2nnc(-c3ccccc3Cl)o2)cc1,6%[59 µM],nt,-13%,2%,15%,nt
CN1N/C(=C\c2ccccc2)N=C2C(=O)N(C)C(=O)N=C21,nt,nt,-22%[57.1 µM],nt,20%[57 µM],nt
CSc1nc(NCCN(C)C)c2sc3nc(-c4ccco4)c4c(c3c2n1)CCC4,nt,nt,89µM*,nt,?,nt
COc1ccccc1NS(=O)(=O)c1cc(NC(=O)c2cccnc2)ccc1N1CCCCC1,nt,-8%,?,nt,-6%[57 µM],nt
CCOc1ccc(NC2=NCC(=O)N2CCc2ccccc2)cc1,?,-7%,-6%,79µM*,23%,-1%
O=C(c1ccccc1)c1ccccc1N1C(=O)C=CC1=O,0.79µM*,-7%,18µM*,-28%,11µM*,1.3µM*
CCOc1ccc(C2Nc3cccc4cccc(c34)N2)cc1OC,10µM*,-5%,?,-39%,50µM*,-26%
O=C(Nc1nnc2n1CCS2)c1ccc(F)cc1F,2.2µM*,nt,50µM*,50µM*,13%[57 µM],nt
COc1cc(-c2ccc(Nc3ccccc3C(=O)O)c(OC)c2)ccc1Nc1ccccc1C(=O)O,0.79µM*,nt,?,5.6µM*,35µM*,50µM*
COCCSc1ccccc1C(=O)Nc1nncs1,25µM*,1%,-4%,-19%,43%,-5%
O=C(c1ccc([N+](=O)[O-])cc1)N1CCN(c2ccc(Nc3ccccc3)nn2)CC1,-1%[59 µM],nt,-16%,-22%,32%,nt
Cc1cc(C(=O)CN2C(=O)NC3(CCCCC3)C2=O)c(C)n1-c1ccc2c(c1)OCO2,12%[59 µM],-1%,56µM*,?,?,-25%
